SKN-1 inh = C. elegans SKN-1 inhibition. C. elegans VP596 Pgst-4::GFP/RFP ratio, acrylamide-induced, 24 h. inhibition, % at 21.8 µM. hit rate 0.49% among 360,000;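 active = interference check ratio from 0.5 to 1.5 plus GFP to RFP signal ratio inhibition reaching or exceeding a fixed threshold, cut at about 30% in these data, passing the limit was not always enough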
M1 PAM = human CHRM1 positive allosteric modulation. P11229. CHO-K1 hM1, Fluo-8 calcium fluorescence, ACh EC20; 0% = ACh EC20, 100% = maximal ACh. activation, % at 3 µM. hit rate 0.088% among 360,000. AID 588819; in the data active = activation above about 19%, passing the limit was not always enough
Target sequence (P11229 whole entry, looked up): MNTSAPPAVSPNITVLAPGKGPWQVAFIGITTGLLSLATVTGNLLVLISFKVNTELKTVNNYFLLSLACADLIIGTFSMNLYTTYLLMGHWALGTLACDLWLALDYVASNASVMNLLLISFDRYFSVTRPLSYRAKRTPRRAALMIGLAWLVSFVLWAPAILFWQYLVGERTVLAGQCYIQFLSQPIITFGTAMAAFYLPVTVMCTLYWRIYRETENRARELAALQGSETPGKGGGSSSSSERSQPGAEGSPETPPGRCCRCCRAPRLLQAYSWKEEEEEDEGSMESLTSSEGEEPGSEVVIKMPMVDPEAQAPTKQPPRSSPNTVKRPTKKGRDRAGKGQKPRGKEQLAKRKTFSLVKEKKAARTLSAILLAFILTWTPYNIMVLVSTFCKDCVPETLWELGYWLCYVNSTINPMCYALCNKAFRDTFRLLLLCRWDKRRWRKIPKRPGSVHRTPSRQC
CHRM1 antagonist = antagonists of human M1 muscarinic receptor. CHO-K1 hM1, Fluo-8 calcium fluorescence, ACh EC80 antagonist. inhibition, % at 3 µM. hit rate 1.3% among 360,000;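 active = percent inhibition above its own plate's cutoff, namely the mean of that plate's compound wells plus 3 SD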;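 also: peak over basal fluorescence ratio during 140 s after agonist addition; 0% = ACh EC80 plus DMSO and 100% = DMSO alone without agonist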
M1 ag = activates human CHRM1 receptor; CHO-K1 hM1, Fluo-8 calcium fluorescence, agonist mode; 0% DMSO, 100% acetylcholine EC100; activation, % at 3 µM; hit rate 0.33% among 360,000; AID 588814;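 active = activation above the run's mean compound activation plus 3 SD, cut at about 16% in these data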;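 also: peak over basal fluorescence ratio within a 140 s kinetic read after compound addition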
Myeloid diff MLP = compounds promoting myeloid differentiation. ER-HoxA9 myeloid progenitors, lysozyme-GFP differentiation, flow cytometry. calls only at 10 µM. hit rate 1% among 360,000;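 active = normalized GFP-positive differentiation at or above the plate's own cutoff, the solvent-only control mean plus 3 SD; inconclusive = no clear call, values can overlap the other calls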;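 also: cells exposed to compound for four days before flow analysis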
ATG4B inhibitor = inhibitors of human ATG4B cysteine protease | Q9Y4P1 | ATG4B cleavage of LC3-PLA2, NBD-HPC fluorescence, 1 h | inhibition, % at 8.33 µM | hit rate 0.51% among 340,000 | AID 504462; in the data active = inhibition above about 40%
ATG4B conf = ATG4B (human) inhibition, single-dose confirmed; shares compounds with ATG4B inhibitor; hit rate 92% among 320; inhibition, % at 8.33 µM; AID 504757; ATG4B protease fluorescent substrate cleavage assay; in the data active = inhibition above about 39%
PLA2 ctr = counter-screen for ATG4B inhibitors: human phospholipase A2; shares compounds with ATG4B inhibitor; purified PLA2, NBD-C6-HPC fluorescence, 45 min; inhibition, % at 8.33 µM; hit rate 66% among 1,600; AID 588402; in the data active = inhibition above about 50%
Target sequence (P04054 whole entry, looked up): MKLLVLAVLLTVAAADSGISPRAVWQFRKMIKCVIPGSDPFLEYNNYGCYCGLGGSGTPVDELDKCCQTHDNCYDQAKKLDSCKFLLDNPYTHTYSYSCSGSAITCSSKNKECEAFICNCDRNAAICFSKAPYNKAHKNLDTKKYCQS
* marks the source's active call; other numbers are inactive results; i = inactive; ? = inconclusive; . = no result shown; + = active, no number. Compounds with a hit are over-represented: about 3.5% of the library has one in this group of screens.

SMILES | SKN-1 inh | M1 PAM | CHRM1 antagonist | M1 ag | Myeloid diff MLP | ATG4B inhibitor | PLA2 ctr | others
COc1ccc(OC)c(CNc2ccc3c(c2)CCC3)c1 | 8 | 0 | 2 | -3 | + | -1 | .
CC(C)(C)c1cc(CP(=O)(c2ccccc2)c2ccccc2)cc(C(C)(C)C)c1O | 0 | 0 | -4 | -4 | i | 2 | .
Cc1ccccc1CSc1nnc(-c2ccco2)n1Cc1ccco1 | 1 | 0 | 6 | -7 | + | 53* | 52*
CC1Cc2ccccc2N1S(=O)(=O)c1cccc(C(=O)N2Cc3ccccc3CC2C(N)=O)c1 (centres undefined) | 9 | 12 | -10 | -3 | i | 68* | 68*
Cc1cccc(NC(=S)NNC(=O)c2csc3c2CCCC3)c1 | 13 | 3 | -10 | -1 | i | 43* | 43 | ATG4B conf=71*
NS(=O)(=O)c1cc(C(=O)NC2CCSc3ccccc32)ccc1Cl (centres undefined) | 5 | 2 | 6 | -6 | i | 54* | 25 | ATG4B conf=43*
CC(C)(C)c1ccc(OC(=O)c2ccccc2)cc1 | -11 | 17 | -18 | -2 | i | 68* | 64*
COc1ccc(C(=O)C(OC(=O)c2ccc(C)c(NC(C)=O)c2)c2ccccc2)cc1 (centres undefined) | 4 | 7 | -3 | 0 | + | -8 | .
O=C(Cn1cccc1C(=O)c1ccccc1)NCCC1=CCCCC1 | 10 | 7 | -4 | -5 | i | 43* | 42 | ATG4B conf=62*
CCCNC(=S)N1CCN(c2nc(C)nc3sc4c(c23)CCCC4)CC1 | 8 | -9 | 4 | -8 | i | 49* | 78*
Oc1ccc(-c2csc(Nc3ccc4c(c3)OCO4)n2)c(O)c1 | 16 | -3 | 6 | -5 | i | 42* | 59*
Cc1cccc(NC(=O)COC(=O)c2ccccc2-c2nc3ccccc3s2)c1C | 6 | -6 | 3 | -7 | i | 48* | 51*
O=[N+]([O-])c1cncn1CCN1CCOCC1 | 13 | 5 | -15 | -2 | i | 3 | .
CCOc1cc(/C=C2\C(=O)N(c3nc(-c4ccc(Br)cc4)cs3)N=C2c2ccccc2)ccc1O | 14 | 14 | -16 | -1 | i | 53* | 47 | ATG4B conf=66*
CN(C)c1ccc(CNC(=O)c2ccc(CNc3c(N4CCCCC4)c(=O)c3=O)cc2)cc1 | 15 | 27* | -12 | -7 | i | 10 | .
O=C(NCc1ccccn1)c1ccccc1-c1ccccc1 | 4 | 4 | -9 | -6 | i | -2 | .
CCOc1c(Br)cc(C(N)=O)cc1OCc1ccccc1 | 7 | -4 | 7 | -9 | i | 79* | 80*
O=c1c2ccccc2nc(SCc2cn3ccsc3n2)n1-c1ccccc1 | -14 | 5 | -24 | -3 | i | 60* | 73*
CN1CCCC1(C)C(=O)NCc1ccc(F)cc1Cl (centres undefined) | -8 | 7 | -11 | -8 | i | . | .
Nc1c(C(=O)Nc2ccc3c(c2)OCCO3)nnn1Cc1cccc(Br)c1 | -2 | 2 | -5 | 5 | i | 41* | 48
Cc1ccc(N(CC(=O)Nc2ccccc2-c2ccccc2)S(=O)(=O)c2ccccc2)cc1 | 16 | -1 | -10 | -4 | i | 38 | .
CCc1ccccc1N1CCN(S(=O)(=O)c2cc(OC)ccc2OC)CC1 | -12 | -9 | 16 | -2 | i | 57* | 52*
Cc1ccc(S(=O)(=O)CCC(=O)Nc2nc(-c3cccnc3)cs2)cc1 | -12 | 13 | -6 | 4 | ? | 0 | .
CCOc1ccc(-n2c(-c3ccc(OC)cc3)c[n+]3c2CCCCC3)cc1 | -2 | -11 | 17 | -10 | . | 0 | .
COCC(=O)NC1CCN(S(=O)(=O)c2cccc(C(C)=O)c2)CC1 | -1 | 3 | -7 | -3 | i | -2 | .
SMILES | SKN-1 inh | M1 PAM | CHRM1 antagonist | M1 ag | Myeloid diff MLP | ATG4B inhibitor | PLA2 ctr | others
Cc1ccc(NC(=O)c2ccc(Cl)c(S(=O)(=O)N3CCc4ccccc43)c2)nc1 | 8 | 5 | -4 | -2 | i | -4 | .
Cc1c(Cl)cccc1NC(=S)NCCc1ccc(C(F)(F)F)cc1 | 13 | -8 | 21 | -4 | i | 89* | 94*
Cc1ccc(/C=N/Nc2ccnc3cc(Cl)ccc23)c(C)c1 | 25 | 0 | 1 | -10 | ? | 46* | 40
Cc1ccc(-c2ccc(/C=N/NC(=O)Cc3nnc(N)s3)o2)cc1Cl | 4 | 11 | -12 | -4 | i | 68* | 77*
O=C(O)c1cc(NN=Nc2cccc([N+](=O)[O-])c2)cc([N+](=O)[O-])c1 | -3 | 19 | -22 | -3 | i | 83* | 87*
O=C1NC(=S)S/C1=C\c1cc(Cl)cc(Cl)c1O | 58 | -13 | 36* | 40* | i | 62* | 36 | ATG4B conf=40*
Cc1cccc(N2CCN(C(=S)NCc3ccco3)CC2)c1C | -9 | -10 | 8 | -6 | i | 46* | 4
CCOC(=O)c1oc2ccccc2c1CSc1nnnn1-c1ccc(OC)cc1 | 0 | 4 | -8 | -2 | i | 1 | .
CCOc1ccc(N2CC(C(=O)NC3CCCCCC3)CC2=O)cc1 (centres undefined) | -5 | 10 | -4 | -3 | i | 6 | .
Cc1ccc(CNC(=O)c2cc3c(=O)n4ccccc4nc3n(Cc3ccco3)c2=N)cc1 | -16 | -8 | -9 | -6 | i | -2 | .
CN(C)c1cc[n+](CC[n+]2ccc(N(C)C)cc2)cc1 | 7 | -2 | 1 | -12 | i | 1 | .
O=C(NCCCN1CCOCC1)c1ccc(S(=O)(=O)N2CCOCC2)cc1 | -2 | -2 | -9 | -7 | i | -4 | .
O=C1Nc2ccc(Br)cc2C1(O)c1ccccc1 (centres undefined) | -2 | 8 | -13 | 3 | . | 7 | .
CN(CC(=O)Nc1cccc(F)c1)CC(=O)N(C)c1c(N)n(Cc2ccccc2)c(=O)[nH]c1=O | -11 | -3 | 24 | -2 | i | 0 | .
CCOC(=O)C1CCN(C(=O)COC(=O)c2ccc3c(c2)C(=O)N(c2ccc(OCC)cc2)C3=O)CC1 | 11 | -9 | 22 | 0 | i | -1 | .
O=C(c1cc(=O)c2ccccc2o1)N1CCCc2ccccc21 | 3 | -1 | 2 | -5 | i | 1 | .
Cc1sc2nc(C3CCCCC3)nc(SCC(=O)N3CC(=O)Nc4ccccc43)c2c1C | 8 | -2 | 8 | -2 | i | 94* | 35 | ATG4B conf=26*
Cc1cccc(C)c1NC(=O)COC(=O)c1cccc2c1C(=O)c1ccccc1C2=O | 9 | -1 | 5 | -5 | i | -4 | .

High-throughput results: PubChem, several laboratories
